According to PubChem BioAssay (EPA / NIEHS):
Inconclusive results are not listed. Activity calls are given as the source filed them. The calls were made as follows: active = hit-call score of the fitted dose curve at least 0.9, where 1 is the maximum; inconclusive = response in the unintended direction; inactive = score below 0.9.

Columns and labels:
[1] = molecular target: human AMP-activated Protein Kinase, alpha 1 (AMPKa1), PRKAA1 (gene 5562) (UniProt Q13131); test: NVS_ENZ_hAMPKa1: NovaScreen (NVS) Enzymatic Assay for human AMP-activated Protein Kinase, alpha 1 (AMPKa1) (AID 2283130)
Chain of human AMP-activated Protein Kinase, alpha 1 (AMPKa1), PRKAA1 (gene 5562) (Q13131 whole entry, looked up): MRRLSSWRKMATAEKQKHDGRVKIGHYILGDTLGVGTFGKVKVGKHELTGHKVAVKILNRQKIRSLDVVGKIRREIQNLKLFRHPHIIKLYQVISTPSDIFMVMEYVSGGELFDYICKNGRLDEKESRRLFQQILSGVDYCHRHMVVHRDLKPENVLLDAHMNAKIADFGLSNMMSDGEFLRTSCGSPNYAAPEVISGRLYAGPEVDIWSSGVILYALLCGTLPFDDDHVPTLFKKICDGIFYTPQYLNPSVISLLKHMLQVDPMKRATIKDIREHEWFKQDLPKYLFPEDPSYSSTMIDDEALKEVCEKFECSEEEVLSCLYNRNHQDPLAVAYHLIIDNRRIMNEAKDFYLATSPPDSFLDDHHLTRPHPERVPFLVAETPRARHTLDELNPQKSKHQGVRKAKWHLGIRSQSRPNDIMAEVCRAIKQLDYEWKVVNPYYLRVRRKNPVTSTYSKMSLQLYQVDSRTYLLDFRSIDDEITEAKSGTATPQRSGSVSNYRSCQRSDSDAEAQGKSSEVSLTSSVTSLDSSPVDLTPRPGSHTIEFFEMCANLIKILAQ
Outline: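 Recombinant human AMPKα1 activity was measured cell-free by fluorescent substrate conversion with electrophoretic mobility-shift separation, 1 h after dosing. Duplicate single-point screening was at 25 uM; actives (≥30% inhibition) were retested in concentration-response up to 50 uM.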

[2] = molecular target: human Acid Phosphatase 1 (ACP1), ACP1 (gene 52) (UniProt P24666); test: NVS_ENZ_hACP1: NovaScreen (NVS) Enzymatic Assay for human Acid Phosphatase 1 (ACP1) (AID 2283136)
Chain of human Acid Phosphatase 1 (ACP1), ACP1 (gene 52) (P24666 whole entry, looked up): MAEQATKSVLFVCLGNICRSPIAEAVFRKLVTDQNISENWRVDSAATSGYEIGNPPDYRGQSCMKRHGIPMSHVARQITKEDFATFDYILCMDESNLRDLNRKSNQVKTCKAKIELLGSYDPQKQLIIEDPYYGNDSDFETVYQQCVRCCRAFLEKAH
Outline: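 Recombinant enzyme expressed in Sf9 cells, tested cell-free; activity read by fluorescence with electrophoretic mobility shift separation of substrate and product, 1.5 h after dosing. Primary screen in duplicate at 25 uM, actives then run in concentration series; loss of signal versus DMSO.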

[3] = molecular target: human Caspase 5 (CASP5), CASP5 (gene 838) (UniProt P51878); test: NVS_ENZ_hCASP5: NovaScreen (NVS) Enzymatic Assay for human Caspase 5 (CASP5) (AID 2283137)
Chain of human Caspase 5 (CASP5), CASP5 (gene 838) (P51878 whole entry, looked up): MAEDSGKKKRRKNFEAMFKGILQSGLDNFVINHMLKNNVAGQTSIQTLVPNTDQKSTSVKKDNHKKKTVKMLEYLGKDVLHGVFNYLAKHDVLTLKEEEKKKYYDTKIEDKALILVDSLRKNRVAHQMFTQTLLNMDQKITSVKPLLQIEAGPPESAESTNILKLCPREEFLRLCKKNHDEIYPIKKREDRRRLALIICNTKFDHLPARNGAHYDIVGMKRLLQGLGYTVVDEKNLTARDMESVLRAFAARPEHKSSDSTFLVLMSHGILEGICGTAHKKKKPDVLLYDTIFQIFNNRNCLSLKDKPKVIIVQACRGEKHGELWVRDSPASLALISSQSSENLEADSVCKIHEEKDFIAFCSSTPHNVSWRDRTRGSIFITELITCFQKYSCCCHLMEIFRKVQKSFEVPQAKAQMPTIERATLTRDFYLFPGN
Outline: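 Recombinant E. coli-expressed human caspase 5 in a cell-free enzyme assay; fluorescence intensity read 2 hours after chemical dosing. Single-concentration duplicate screen at 25 uM, then concentration-response up to 50 uM for hits; DMSO negative control.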

[4] = molecular target: human Caspase 2 (CASP2), CASP2 (gene 835) (UniProt P42575); test: NVS_ENZ_hCASP2: NovaScreen (NVS) Enzymatic Assay for human Caspase 2 (CASP2) (AID 2283135)
Chain of human Caspase 2 (CASP2), CASP2 (gene 835) (P42575 whole entry, looked up): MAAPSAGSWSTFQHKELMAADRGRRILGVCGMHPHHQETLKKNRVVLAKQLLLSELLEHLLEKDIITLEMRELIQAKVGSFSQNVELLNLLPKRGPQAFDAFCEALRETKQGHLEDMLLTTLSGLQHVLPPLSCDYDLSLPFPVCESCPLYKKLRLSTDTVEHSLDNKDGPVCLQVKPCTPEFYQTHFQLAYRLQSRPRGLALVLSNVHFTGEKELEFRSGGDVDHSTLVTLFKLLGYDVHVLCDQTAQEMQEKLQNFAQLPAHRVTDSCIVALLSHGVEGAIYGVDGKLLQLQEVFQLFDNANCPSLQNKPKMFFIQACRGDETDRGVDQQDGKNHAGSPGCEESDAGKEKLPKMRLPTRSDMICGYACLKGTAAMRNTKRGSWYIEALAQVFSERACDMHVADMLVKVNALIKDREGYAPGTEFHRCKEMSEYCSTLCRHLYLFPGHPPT
Outline: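 E. coli-expressed enzyme in a cell-free protease assay, fluorescence read 1 h after dosing. Compounds at 25 uM in duplicate, with concentration-response up to 50 uM for hits; loss of signal against DMSO baseline.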

Caspase-1 (Homo sapiens) = Caspase-1 (Homo sapiens) (UniProt P29466); test: NVS_ENZ_hCASP1: NovaScreen (NVS) Enzymatic Assay for human Caspase 1 (CASP1) (AID 2283132)
Chain of Caspase-1 (Homo sapiens) (P29466 whole entry, looked up): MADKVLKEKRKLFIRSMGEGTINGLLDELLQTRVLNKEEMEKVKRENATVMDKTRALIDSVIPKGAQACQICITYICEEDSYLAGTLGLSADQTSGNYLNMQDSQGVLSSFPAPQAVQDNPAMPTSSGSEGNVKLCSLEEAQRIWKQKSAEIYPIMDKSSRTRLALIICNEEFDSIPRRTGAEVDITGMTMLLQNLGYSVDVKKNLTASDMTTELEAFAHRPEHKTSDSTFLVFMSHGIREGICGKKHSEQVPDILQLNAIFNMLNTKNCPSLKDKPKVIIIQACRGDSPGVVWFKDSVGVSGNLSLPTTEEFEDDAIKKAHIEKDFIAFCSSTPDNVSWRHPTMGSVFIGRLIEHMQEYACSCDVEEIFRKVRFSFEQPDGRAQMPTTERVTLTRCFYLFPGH
Outline: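 Cell-free enzymatic assay with E. coli-expressed recombinant protein; fluorescence intensity read 1 hour after dosing. Single-concentration duplicate screen at 25 uM, then concentration-response up to 50 uM; activity fitted relative to DMSO, loss of signal meaning inhibition.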

CCN(CC)N=O
outcome [1]: inactive
outcome [2]: inactive

Oc1ccc2ccc3cccc4ccc1c2c34
AC50 [1]: 6.02 µM (active)
AC50 [3]: 5.32 µM (active)

[Cl-].[Cl-].[Hg+2]
outcome [4]: inactive

Cc1ccc(N=C=O)cc1N=C=O
AC50 (Caspase-1 (Homo sapiens)): 25 µM (active)
outcome [4]: inactive

CN(C)[C@@H]1C(=O)C(C(N)=O)=C(O)[C@@]2(O)C(=O)C3=C(O)c4c(O)cccc4[C@@](C)(O)[C@H]3C[C@@H]12
outcome (Caspase-1 (Homo sapiens)): inactive

CCCCCCCCOC(=O)c1ccc(C(=O)OCCCCCCCC)c(C(=O)OCCCCCCCC)c1
outcome [4]: inactive

CCNS(=O)(=O)C(F)(F)C(F)(F)C(F)(F)C(F)(F)C(F)(F)C(F)(F)C(F)(F)C(F)(F)F
outcome [2]: inactive
